Results filed as inconclusive are left out. Where a call stands in place of a potency, no number is given. Unmarked numbers belong to inactive results. Activity calls are given as the source filed them. Calls follow the shape of the dose curve; as a rule, active = well fitted curve in the direction sought with a large enough effect; inconclusive = small, poorly fitted or top-dose-only effect, or another doubt; inactive = no such curve, though single readings can be large; an effect the other way counts as inactive or inconclusive.

Assay [1] is described as follows: qHTS to identify inhibitors of the type 1 interferon - major histocompatibility complex class I in skeletal muscle: primary screen against the NCATS Mechanism Interrogation Plate v5.0 (MIPE) Libary (AID 1347411). Also: nearly all actives have a fitted effect of over 65% in size. Also: potency is read from the fitted curve at half-maximal effect. In outline: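 Immortalized human myoblasts (C25cl48) with HiBit knocked into endogenous HLA-B*08:01 were stimulated with 4 ng/ml IFN-beta and given compounds in 11-point 1:3 titration from 46 uM. After 24 h at 37 C, lytic HiBiT luminescence was read.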
(In general: In qHTS, concentration-response curves come from the screen itself.)

The target in assay [2] is Calcium and integrin-binding protein 1 (Homo sapiens) (UniProt Q99828). Kind of assay: Primary qHTS for Identification of Calcium Integrin Binding Protein 1 (CIB1) Competitor (AID 1508620).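 Also: GST tagged CIB1 binding a fluorescein labelled alphaIIb integrin peptide tracer; top concentration of the series differs between compounds.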 In outline:
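Fluorescence polarization competition: GST-tagged CIB1 (1 uM final) preincubated with compound 15 min at room temperature, then FITC-labelled alphaIIb peptide (100 nM final) added. After 15 min at room temperature, polarization read at Ex 480/Em 540.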

The target is the same in assay [3]. Kind of assay: Confirmatory qHTS for Identification of Calcium Integrin Binding Protein 1 (CIB1) Competitor (AID 1508617). Also: nearly all actives have a fitted effect of over 65% in size. Also: potency is read from the fitted curve at half-maximal effect. Put shortly:
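Fluorescence polarization competition: CIB1-GST (1 uM final) in 5 mM HEPES pH 7.4, 125 mM NaCl, 5 mM CaCl2, 0.01% Tween20 preincubated 15 min RT with compound (up to 114 uM), then FITC-alphaIIb peptide (100 nM) added, 15 min RT.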

Assay [4] in a line: Counterscreen qHTS for small molecule stabilizers of the endoplasmic reticulum resident proteome: GLuc-NoTag assay (AID 1508627). Also: potency is read from the fitted curve at half-maximal effect. In outline: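 SH-SY5Y cells stably expressing constitutively secreted GLuc without SERCaMP tag, exposed to compound for 19 hr, then to 100 nM thapsigargin for 4 hr at 37C. Medium luciferase was read by coelenterazine luminescence without lysis.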
A general note: Counterscreens check selectivity or assay interference.

Assay [5] in a line: Confirmatory qHTS for small molecule stabilizers of the endoplasmic reticulum resident proteome: Secreted ER Calcium Modulated Protein (SERCaMP) assay (AID 1508628). Also: series mostly up to about 76 µM; nearly all actives have a fitted effect of over 40% in size. In outline: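 SH-SY5Y cells stably expressing GLuc-SERCaMP, treated 16 h with compound (primary 1.53, 7.67, 38.3 uM; confirmation 11 concentrations, up to 76.6 uM), then 100 nM thapsigargin for 4 h. Secreted Gaussia luciferase in medium read by coelenterazine luminescence.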

Sequence of Calcium and integrin-binding protein 1 (Homo sapiens) (Q99828 whole entry, looked up): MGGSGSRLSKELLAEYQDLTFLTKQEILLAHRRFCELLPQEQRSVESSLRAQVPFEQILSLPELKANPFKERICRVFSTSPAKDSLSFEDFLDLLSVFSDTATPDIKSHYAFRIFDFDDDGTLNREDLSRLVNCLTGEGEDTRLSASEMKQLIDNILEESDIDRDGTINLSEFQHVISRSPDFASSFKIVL

Consider `CC(C)Nc1cc(C(F)(F)F)cc2nc(NC(=O)c3cccnc3)nn12`, for which the Potency entry in assay [1] is “inactive”. Besides, the result in assay [2] was inactive.

As for `CC(=O)Nc1sc2c(c1-c1nc3ccccc3s1)CNC2`, in assay [3], the Potency entry was “inactive”. In assay [2], the outcome was inactive.

In the case of `O=C(CCCCCCC(=O)Nc1ccc([C@H]2O[C@@H](CSc3nc(-c4ccccc4)c(-c4ccccc4)o3)C[C@@H](c3ccc(CO)cc3)O2)cc1)NO`, in assay [1], the activity change, negative = inhibition was 14.6% [at 8.44 µM]. Also, the outcome in assay [2] was inactive.

For `Cc1coc2c1C(=O)C(=O)c1c-2ccc2c1CCCC2(C)C`, the Potency in assay [3] is 39.8 µM (active). Further, in assay [2], the outcome was inactive.

`CC(C)(C)c1cnc(CSc2cnc(NC(=O)C3CCNCC3)s2)o1`: the Potency in assay [1] is 0.262 µM (active). In addition, the outcome in assay [2] was inactive.

Consider `Cn1c(=O)n(-c2ccc(C(C)(C)C#N)cc2)c2c3cc(-c4cnc5ccccc5c4)ccc3ncc21`, for which, in assay [2], the outcome was inactive.

In the case of `CNC(=O)c1ccccc1Nc1nc(Nc2ccc(N3CCOCC3)cc2OC)ncc1Cl`, the result in assay [2] was inactive.

Take `COc1cccc(-c2ccc(NC(=O)C3=C(C(=O)O)CCC3)c(F)c2)c1`: in assay [1], the Potency result is “inactive”. Also, the outcome in assay [2] was inactive.

Turning to `CN1CCN(Cc2ccc(NC(=O)Nc3ccc(Oc4cc(NC(=O)C5CC5)ncn4)cc3)cc2C(F)(F)F)CC1`, the Potency in assay [1] is 0.415 µM (active). In addition, the result in assay [2] was inactive.

Regarding `COc1cc(Nc2ncc(F)c(Nc3ccc4c(n3)N(COP(=O)(O)O)C(=O)C(C)(C)O4)n2)cc(OC)c1OC`, the result in assay [2] was inactive.

Consider `CC[C@H]1CN2CCc3cc(OC)c(OC)cc3[C@H]2C[C@@H]1C[C@@H]1NCCc2cc(OC)c(OC)cc21`, for which, in assay [2], the result was inactive.

`Cc1nc2cnc3ccc(C#Cc4cccnc4)cc3c2n1-c1ccc(C(C)(C)C#N)cc1`: the Potency in assay [1] is 14.7 µM (active). In assay [2], the outcome was inactive.

Consider `Nc1ccc(C(=O)c2cc3c(ccc4ccccc43)[nH]2)cc1`, for which the outcome in assay [2] was inactive.

For the compound `Cc1ccc(-c2ncn(-c3ccc(Nc4nccc(-c5cccc(N6CCOCC6)c5)n4)cc3)n2)cn1`, the Potency in assay [1] is 0.829 µM (active). In addition, in assay [2], the outcome was inactive.

On to `COc1cc(C(=O)N2CCC(N3CCN(C)CC3)CC2)ccc1Nc1ncc2c(n1)N(C)c1ccccc1C(=O)N2C`, for which, in assay [1], the Potency is 23.4 µM (active). For the same compound, the result in assay [2] was inactive.

Consider `COc1ccc2c(OCc3nnc4ccc(-c5ccccc5)nn34)ccnc2c1`, for which, in assay [1], the Potency entry is “inactive”. Also, the outcome in assay [2] was inactive.

For the compound `COc1cc2c(Oc3ccc4[nH]c(C)cc4c3F)ncnc2cc1OCCCN1CCCC1`, the Potency in assay [1] was 20.8 µM (active). Besides, in assay [2], the outcome was inactive.

As for `C=C1C(=CC=C2CCC[C@]3(C)[C@@H]([C@H](C)C=C[C@H](C)C(C)C)CC[C@@H]23)C[C@@H](O)C[C@@H]1O`, the outcome in assay [2] was inactive.

For `CC(NCc1ccc2c(c1)nc(NC(=O)c1ccc(-c3cn[nH]c3)s1)n2CC(C)(C)O)C(C)(C)C` (centres undefined), the result in assay [2] was inactive.

Turning to `COc1ccc(-c2cc3c(C)nc(N)nc3n(C3CCC(OCCO)CC3)c2=O)cn1` (centres undefined), the outcome in assay [2] was inactive.

As for `C=C1C(=CC=C2CCCC3(C)[C@@H]([C@H](C)C=CC=CC(O)(CC)CC)CC[C@@H]23)C[C@@H](O)C[C@@H]1O` (some centres undefined), the outcome in assay [2] was inactive.

For `c1cc(-c2cnn3cc(-c4ccc(OCCN5CCCCC5)cc4)cnc23)ccn1`, the Potency in assay [1] is 10.4 µM (active). In assay [2], the result was inactive.

In the case of `CCC1=C[C@@H]2CN(C1)Cc1c([nH]c3ccccc13)[C@@](C(=O)OC)(c1cc3c(cc1OC)N(C)[C@@H]1[C@@](O)(C(=O)OC)[C@H](OC(C)=O)[C@]4(CC)C=CCN5CC[C@]31[C@@H]54)C2`, the outcome in assay [2] was inactive.

As for `Cc1cc(Nc2nc(N[C@@H](C)c3ccc(F)cc3)c(C#N)cc2F)n[nH]1`, the Potency in assay [1] is 2.08 µM (active). Besides, in assay [2], the outcome was inactive.

Consider `CNC(=O)c1ccc(-c2cnc3ncc(Cc4ccc5ncccc5c4)n3n2)cc1F`, for which, in assay [1], the Potency result was “inactive”. For the same compound, the result in assay [2] was inactive.

For the compound `CC[C@@]1(O)C(=O)OCc2c1cc1n(c2=O)Cc2cc3cc(O)ccc3nc2-1`, the Potency in assay [1] was 3.3 µM (active). The outcome in assay [2] was inactive.

`Cc1ccc(NC(=O)C2(c3ccc4c(c3)OC(F)(F)O4)CC2)nc1-c1cccc(C(=O)O)c1`: the Potency result in assay [1] was “inactive”. Moreover, the outcome in assay [2] was inactive.

Consider `O=C(Nc1ncc(-c2cc(C(F)F)nn2-c2c(Cl)cccc2Cl)s1)C1CC1`, for which the result in assay [2] was inactive.

On to `COC(=O)c1ccc2c(C(=Nc3ccc(N(C)C(=O)CN4CCN(C)CC4)cc3)c3ccccc3)c(O)[nH]c2c1`, for which, in assay [1], the Potency is 16.5 µM (active). For the same compound, the outcome in assay [2] was inactive.

Turning to `Cc1cc(C(=O)N2CCN(c3cccc(Cl)c3)CC2)n(-c2ccccc2)n1`, the result in assay [2] was inactive.

For `C[C@@H]1CN(CC(=O)Nc2ccc3c(c2)Cc2cccc(-c4cc(=O)cc(N5CCOCC5)o4)c2S3)C[C@H](C)O1`, in assay [1], the Potency result was “inactive”. Also, in assay [2], the outcome was inactive.

With `CC(=O)c1c(C)c2cnc(Nc3ccc(N4CCNCC4)cn3)nc2n(C2CCCC2)c1=O`, the Potency in assay [1] is 14.7 µM (active). Further, the result in assay [2] was inactive.

In the case of `CC(C)c1noc(N2CCC(COc3ccc(-c4ccc(S(C)(=O)=O)cc4)nc3)CC2)n1`, the Potency result in assay [1] is “inactive”. The result in assay [2] was inactive.

For the compound `CN1CCN(c2cc(C(=O)Nc3ccc4c(c3)-c3c(c(C(N)=O)nn3-c3ccc(F)cc3)CC4)c(Cl)cn2)CC1`, the Potency in assay [1] was 18.6 µM (active). Further, in assay [2], the outcome was inactive.

As to `CCCCOc1c(C(=O)c2c(F)cc(C)cc2F)cnc2n[nH]cc12`, the result in assay [2] was inactive.

For the compound `COc1cc(C(C)C)c2c(c1)S(=O)(=O)N(COc1cc(=O)n3cccc(OCCN4CCCCC4)c3n1)C2=O`, the Potency in assay [4] is 39.8 µM (active). In addition, the outcome in assay [5] was inactive.

(Values after PubChem BioAssay (NCATS).)
